The full list was thinned out, with hits kept by preference.
Tgondii IFNg: blocks Toxoplasma gondii growth in the presence of IFN-gamma | activity change, negative = inhibition, % (test concentration not listed) | hit rate 3.8% among 69,000 | Toxoplasma gondii growth in IFN-gamma-treated host cells; active compounds read low; in the data active = activity change below about -70%, passing the limit was not always enough;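 also: host cells are HeLa cells infected with Toxoplasma gondii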
* = called active by the depositor; i = inactive; ! = not confirmed by another sample.

SMILES	Tgondii IFNg
CCCCC(=O)OCC(=O)[C@]1(O)Cc2c(O)c3c(c(O)c2[C@@H](O[C@H]2C[C@H](NC(=O)C(F)(F)F)[C@H](O)[C@H](C)O2)C1)C(=O)c1c(OC)cccc1C3=O	-73.1*
O=C(COc1ccc(Cl)cc1)Nc1ccc(Cl)cn1	196.8
CN(Cc1cnc(N2CCCC2)nc1)Cc1cc(-c2ccccc2)no1	-4.3
Cc1oc(-c2ccccc2Cl)cc1C(=O)N1CCCCC1CO (centres undefined)	-44.9
CCc1ccc(CNC(=O)c2c(O)c3cccnc3n(-c3cccc(OC)c3)c2=O)cc1	-14.4
COc1ccc(-c2nc3ccc(C4=NNC(=O)CC4C)cc3[nH]2)cc1 (centres undefined)	28.8
COc1ccc(-c2coc3cc(O)ccc3c2=O)c(O)c1O	17.7
Cc1nn(Cc2nc(-c3ccc(NC(=O)C4CCCC4)cc3)oc2C)c(C)c1C	-24.4
COc1cccc(OC)c1C(O)c1nc(-c2ccncc2)cc2ncccc12 (centres undefined)	17.5
O=C(Nc1ccccc1)OCCCCCOC(=O)Nc1ccccc1	-18.5
CC(=O)N1CC2(CCN(C(=O)c3ccccc3-n3cccc3)CC2)CC1C(=O)O (centres undefined)	10.2
C[C@H]1[C@H](C)CC[C@]2(C(=O)O)CC[C@]3(C)C(=CC[C@@H]4[C@@]5(C)C[C@@H](O)[C@H](O)[C@@](C)(CO)[C@@H]5CC[C@]43C)[C@H]12	-74.2*!
CC(C)c1ncc(CN(Cc2ccccn2)Cc2ccco2)cn1	29.3
C[C@H](CO)N1C[C@H](C)[C@H](CN(C)C(=O)Cc2cccnc2)Oc2cc(C#Cc3ccccc3F)ccc2S1(=O)=O	-88.5*
Clc1ccc(SCc2ccsc2-c2ncns2)cc1	-76.7*
CN(Cc1cccnc1)C1CCN(C(=O)c2cccs2)C(C(=O)O)C1 (centres undefined)	1.1
COc1ncccc1-c1cccc(-c2nnc(C)s2)c1	-94.4*
COCCCN(C(=O)c1ccc(NC(C)=O)cc1)C1(C(=O)NCc2ccccc2)CCN(C(C)=O)CC1	99.7
c1cc(-n2ccnc2)cc(-n2cnnc2)c1	34.7
COc1ccc2nc(Cl)c(CNCc3ccccc3F)c(N3CCOCC3)c2c1	-99.4*
CC(C)CNC(=O)C1CC2CN(CCc3ccccc3)CC1O2 (centres undefined)	1.6
COc1ccc2c3c([nH]c2c1)[C@@H](CO)N(S(C)(=O)=O)CC31CN(CC2CCOCC2)C1	21.6
Cc1nc(-c2cccc(F)c2)sc1CCNC(=O)c1ccccc1Br	20.0
OC(CN1CCCC(O)(c2ccc(F)cc2)CC1)c1ccc(F)cc1 (centres undefined)	-10.7
Cc1ccc(Sc2ccc(C3NCCc4[nH]cnc43)o2)cc1 (centres undefined)	56.7
SMILES	Tgondii IFNg
C[C@@H]1CN([C@H](C)CO)C(=O)c2c(c3ccccc3n2C)-c2ccccc2CO[C@@H]1CN(C)S(=O)(=O)c1ccc([N+](=O)[O-])cc1	-23.8
C[C@H](CO)N1C[C@H](C)[C@H](CN(C)S(=O)(=O)c2ccc([N+](=O)[O-])cc2)OCc2ccccc2-c2c(n(C)c3ccccc23)C1=O	-72.5*
CC(C)n1cnc2c(NCC3CC3)nc(C3CCN(C(=O)c4ccccc4)CC3)cc21	-81.7*
O=C(Cn1ncc2c(N3CCN(c4ccccc4)CC3)ncnc21)Nc1cccc(F)c1	-84.7*
COc1ccc(-c2ccc(C(=O)N(Cc3nccn3C)C3CC3)o2)cc1	12.0
Cc1ccc(C(=O)NCCc2csc(-c3ccc(F)cc3)n2)cc1	-65.3
Cn1cc(-c2cnc(Nc3ccccc3)nc2)cc1C(=O)Nc1cccc(O)c1	-67.2
CC(=O)N1C[C@@H]2C3(CCN(C(=O)c4cscn4)CC3)CC[C@]2(C(=O)N(C)C)C1	-1.6
Nc1cc(-c2cnc3ccccc3n2)c2cc[nH]c2n1	-90.3*
CCn1cnc2sc(C(=O)Nc3cccc(CN4CCC(C)CC4)c3)c(C)c2c1=O	-1.3
COc1ccc2c(c1)OCC(Cc1ccc(OC)c(OC)c1)C2=O (centres undefined)	-3.4
CCCn1ncc(C(=O)NCc2ccc(-c3noc(C)n3)cc2)c1C	-13.5
OC(CNCCNc1ncccc1C(F)(F)F)Cn1ccc2ccccc21 (centres undefined)	-82.2*
COC(=O)C1CCN(C(=O)c2cc3cccnc3n(Cc3ccc(F)cc3)c2=O)CC1	0.1
COc1ccc(-c2[nH]ncc2CNC(=O)c2ccc(N3CCOCC3)cc2)cc1	7.4
C=CCn1cc(CN2CCCC2c2ccccc2C)c(C)n1 (centres undefined)	6.0
CCc1ccccc1NC(=O)Cn1ncc2c(N3CCOCC3)ncnc21	184.3
COc1ccc(-c2nc(CN3C(=O)C(O)(c4ccccc4)c4ccccc43)c(C)o2)cc1 (centres undefined)	-78.3*
c1csc(-c2cnc(N3CCCC3)nc2-c2nccs2)c1	-8.1
Cn1c(=O)c2c3nc4ccccc4cc3c(=O)n(C)c2n(C)c1=O	-12.6
COc1cc2c(cc1OC)C(c1ccccc1)=NCC2	-28.0
COc1ccc(C2CC(=O)c3cnn(-c4nc5ccccc5s4)c3C2)cc1 (centres undefined)	62.1
Cc1ccc(CNc2nc(-c3cccnc3)nn2C(=O)C(C)C)cc1	6.9
CCN1c2cc(Cl)ccc2C(=O)NC12CCN(C(=O)Nc1ccc(OC)cc1C)CC2	i
S=C(NCc1csc2ccccc12)c1ccccc1	-77.6*
SMILES	Tgondii IFNg
O=C(NC1CCOCC1)c1ccc(-c2cc(-c3cn[nH]c3-c3ccccn3)ccn2)cc1	-37.3
O=S(=O)(c1ccc(F)cc1)N1CCCCN2[C@@H](CO)[C@H](c3ccc(-c4cncnc4)cc3)[C@@H]2C1	2.6
Cc1ccc(S(=O)(=O)CCNCC(=O)Nc2ccc(C)cc2C)cc1	-2.9
O=C(NCCN1CCC(O)(c2ccc(F)cc2)CC1)c1c(F)cccc1F	13.3
Cc1ncc(-c2ccncc2)c(-c2ccc(CNC(=O)C3CCOC3)cc2)n1 (centres undefined)	-38.9
CC(=O)N1CCC2(CC1)OC(=O)C(C)=C2C(=O)NCCCN1CCCC1	99.7
c1ccc(-c2nn3c(c2-c2ccnc4cc(OCCN5CCOCC5)ccc24)CCC3)nc1	-77.8*
CC(C)CN1C(=O)CCc2cc(NS(=O)(=O)c3ccc(F)c(F)c3)ccc21	-63.8
CCc1ccc(S(=O)(=O)N2CCc3nc(CNC(=O)C4CCC4)n(C)c3C2)cc1	-46.5
COc1ccc2c(c1)NC1(CCN(S(=O)(=O)c3ccc(F)cc3)CC1)c1cccn1-2	-29.1
Cc1cc(C)n(Cc2nc(-c3ccc(NC(=O)c4ccccc4)cc3)oc2C)n1	1.2
Cc1cccc(CCNc2cc(C)nc3ncnn23)c1	3.0
Cc1ccc(CN2C[C@@H]3c4nc(N(C)C)ncc4CS(=O)(=O)[C@H]3C2)cc1	7.2
Cc1nnc([C@H]2CC[C@H]3[C@@H](CCN3S(C)(=O)=O)O2)o1	39.8
COc1ccc(C(=O)Nc2ccc(N3CCCC3)cc2)cc1OC	-5.2
NC(=O)Cc1cccc(C(=O)c2ccccc2)c1N	19.1
CCc1ccccc1S(=O)(=O)N1CCc2nc(CNC(=O)C3CCC3)n(C)c2C1	-83.6*
O=C(Cn1ncc2c(N3CCCCCC3)ncnc21)NCc1cccc(Br)c1	-22.6
CCN(Cc1noc(C)n1)C(=O)Cc1c(C)nn(-c2ccccc2)c1C	4.8
Cc1oc(-c2ccc(C(=O)NCCC(C)C)cc2)nc1CN1CCN(c2ccccc2)CC1	-37.8
Cc1c(C(=O)N2CCCn3nc(C(=O)NC4CC4)cc3C2)cnc2ccnn12	-4.1
COc1ccc2c(c1)c(C1=C(c3c[nH]c4ccccc34)C(=O)NC1=O)cn2CCCN(C)C	-51.7
CCCNC(=O)C1Cc2nc(-c3cccc(OC)c3)sc2N1CC1CC1 (centres undefined)	-66.8
CC(=O)O/N=C1/CC(C)(C)Cc2onc(C)c21	1.5
O=C(Cn1ncc2c(N3CCOCC3)ncnc21)Nc1cccc(OC(F)(F)F)c1	-56.5
CCOc1ccc(C(=O)Nc2ccc(-c3nc(Cn4cccn4)c(C)o3)cc2)cc1	-98.6*
C#C[C@]1(O)CC[C@H]2[C@@H]3CCC4=CC(=O)CC[C@@H]4[C@H]3CC[C@@]21C	-68.2
CC(C)(C)c1csc(=S)n1CCc1ccc(Cl)cc1	-87.4*

Screening data (PubChem)
